# Laboratory results reported in PubChem BioAssay (NCATS).
# Inconclusive results are not listed. Where a call stands in place of a potency, no number is given. Unmarked numbers belong to inactive results. The source made the active and inactive calls. Calls come from the whole dose curve; as a rule, active = well fitted curve in the direction sought with a large enough effect; inconclusive = small, poorly fitted or top-dose-only effect, or another doubt; inactive = no such curve, though single readings can be large; an effect the other way counts as inactive or inconclusive.
# What was measured:
# [1] = molecular target: Rap guanine nucleotide exchange factor 3 (Homo sapiens) (UniProt O95398); assay: Confirmatory qHTS for agonist of cAMP-regulated guanine nucleotide exchange factor 3 (EPAC1) (AID 1645881);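 note: EPAC1 catalysed release of BODIPY-GDP from Rap1B seen as fluorescence loss; nearly all actives have a fitted effect of over 75% in size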
# Chain of Rap guanine nucleotide exchange factor 3 (Homo sapiens) (O95398 whole entry, looked up): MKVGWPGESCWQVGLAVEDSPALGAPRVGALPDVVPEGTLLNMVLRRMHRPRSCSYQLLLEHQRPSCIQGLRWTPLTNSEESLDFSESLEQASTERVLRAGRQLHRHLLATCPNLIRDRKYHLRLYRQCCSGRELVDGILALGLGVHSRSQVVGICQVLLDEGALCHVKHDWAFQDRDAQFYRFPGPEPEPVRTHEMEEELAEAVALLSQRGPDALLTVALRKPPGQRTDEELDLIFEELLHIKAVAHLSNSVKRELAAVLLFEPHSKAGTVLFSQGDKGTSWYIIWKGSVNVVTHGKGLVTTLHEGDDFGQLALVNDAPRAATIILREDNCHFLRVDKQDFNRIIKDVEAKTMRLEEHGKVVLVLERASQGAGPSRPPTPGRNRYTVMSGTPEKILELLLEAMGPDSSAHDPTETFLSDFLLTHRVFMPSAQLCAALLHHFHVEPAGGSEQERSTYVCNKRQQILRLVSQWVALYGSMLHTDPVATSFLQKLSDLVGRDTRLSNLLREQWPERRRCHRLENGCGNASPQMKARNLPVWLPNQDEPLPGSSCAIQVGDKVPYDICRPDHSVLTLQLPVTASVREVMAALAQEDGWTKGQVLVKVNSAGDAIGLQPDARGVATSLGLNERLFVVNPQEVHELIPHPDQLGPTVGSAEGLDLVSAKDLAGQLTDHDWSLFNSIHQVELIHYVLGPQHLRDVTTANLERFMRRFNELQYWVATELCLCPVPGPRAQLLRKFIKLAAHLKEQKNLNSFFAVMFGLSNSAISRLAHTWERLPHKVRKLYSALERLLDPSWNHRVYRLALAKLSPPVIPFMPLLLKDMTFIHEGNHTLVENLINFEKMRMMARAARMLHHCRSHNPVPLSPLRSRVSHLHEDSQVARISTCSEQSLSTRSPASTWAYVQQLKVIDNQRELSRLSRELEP
# [2] = molecular target: Rap guanine nucleotide exchange factor 4 (Homo sapiens) (UniProt Q8WZA2); assay: Confirmatory qHTS for agonist of cAMP-regulated guanine nucleotide exchange factor 4 (EPAC2) (AID 1645884);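 note: nucleotide exchange releases bodipy-GDP from Rap1 and this lowers its fluorescence; nearly all actives have a fitted effect of over 65% in size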
# Chain of Rap guanine nucleotide exchange factor 4 (Homo sapiens) (Q8WZA2 whole entry, looked up): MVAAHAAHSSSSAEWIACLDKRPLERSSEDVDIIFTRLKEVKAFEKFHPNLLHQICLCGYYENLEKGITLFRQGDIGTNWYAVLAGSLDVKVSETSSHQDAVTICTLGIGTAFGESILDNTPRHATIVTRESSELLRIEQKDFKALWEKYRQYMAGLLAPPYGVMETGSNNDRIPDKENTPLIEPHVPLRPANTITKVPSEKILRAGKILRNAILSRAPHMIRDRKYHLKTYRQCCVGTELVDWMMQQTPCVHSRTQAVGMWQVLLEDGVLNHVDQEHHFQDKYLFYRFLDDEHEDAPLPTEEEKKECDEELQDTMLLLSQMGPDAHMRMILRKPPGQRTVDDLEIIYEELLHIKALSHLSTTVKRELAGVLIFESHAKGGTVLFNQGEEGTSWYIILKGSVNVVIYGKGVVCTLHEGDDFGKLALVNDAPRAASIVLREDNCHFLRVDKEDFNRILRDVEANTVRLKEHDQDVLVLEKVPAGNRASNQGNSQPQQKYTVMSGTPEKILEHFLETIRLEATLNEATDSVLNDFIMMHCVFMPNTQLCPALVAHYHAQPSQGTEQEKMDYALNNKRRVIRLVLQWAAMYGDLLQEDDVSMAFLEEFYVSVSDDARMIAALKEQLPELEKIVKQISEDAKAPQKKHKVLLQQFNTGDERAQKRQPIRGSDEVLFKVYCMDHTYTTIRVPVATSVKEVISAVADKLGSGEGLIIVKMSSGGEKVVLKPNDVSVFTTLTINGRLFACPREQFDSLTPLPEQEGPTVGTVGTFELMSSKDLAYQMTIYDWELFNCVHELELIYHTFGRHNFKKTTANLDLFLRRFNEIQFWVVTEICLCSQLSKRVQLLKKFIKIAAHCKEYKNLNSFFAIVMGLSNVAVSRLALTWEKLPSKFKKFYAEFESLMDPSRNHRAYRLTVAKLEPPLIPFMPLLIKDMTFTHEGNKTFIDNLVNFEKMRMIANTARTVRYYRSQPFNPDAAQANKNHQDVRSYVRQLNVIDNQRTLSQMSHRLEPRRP
# [3] = molecular target: Rap guanine nucleotide exchange factor 4 (Homo sapiens) (UniProt Q8WZA2); assay: Confirmatory qHTS for antagonist of cAMP-regulated guanine nucleotide exchange factor 4 (EPAC2) (AID 1645885); note: nearly all actives have a fitted effect of over 25% in size; note: potency is the fitted concentration of half-maximal effect
# [4] = molecular target: Rap guanine nucleotide exchange factor 3 (Homo sapiens) (UniProt O95398); assay: Counterscreen qHTS for antagonist of cAMP-regulated guanine nucleotide exchange factor 3 (EPAC1) (AID 1645888);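 note: fluorescence loss as bound BODIPY-GDP is released from Rap1B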
# Procedure, shortened: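 Measured: fluorescence of BODIPY-GDP bound to Rap1B, which falls as exchange proceeds. Conditions include 50 uM competing GDP, 5 and 30 min reads, and a later cAMP challenge for antagonist detection.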
SMILES,Potency [1],Potency [2],Potency [3],Potency [4],activation [2],"activity change, negative = inhibition [4]",outcome [3]
CC(=O)N1CCC[C@H]1C(=O)NCC1Cc2cc(-c3cccc(OC(F)(F)F)c3)ccc2O1 (stereo not given in full),inactive,inactive,44.1 µM (active),–,–,–,–
O=C1CS(=O)(=O)N(Cc2cccc(F)c2)c2ccc(Br)cc21,inactive,inactive,inactive,inactive,–,–,–
O=c1nc(/C=C/c2cccn2-c2ccc([N+](=O)[O-])cc2)cc(C(F)(F)F)[nH]1,inactive,inactive,inactive,inactive,–,–,–
O=C(N/N=C/c1c(O)ccc2ccccc12)c1[nH]ncc1Br,inactive,inactive,inactive,inactive,–,–,–
NC(=O)[C@H]1CC2(CC(c3cccc(NC(=O)[C@H]4CCC(=O)N4)c3)=NO2)CN1C(=O)c1ccccc1 (stereo not given in full),inactive,inactive,inactive,inactive,–,–,–
CC(C)C[C@H]1COCCS(=O)(=O)N1Cc1cccc(C(F)(F)F)c1,inactive,inactive,inactive,–,–,–,–
Cc1ccc(-c2cc(C(=O)Nc3ccc(S(=O)(=O)Nc4onc(C)c4C)cc3)c3ccccc3n2)cc1,inactive,–,inactive,–,"6.25% [at 17.1 µM, percent relative to cAMP agonist control]",1.26% [at 30.8 µM],–
CCOC(=O)c1ccc2ncc(C(=O)OCC)c(Nc3ccc(C)c(Br)c3)c2c1,inactive,inactive,–,inactive,–,–,inactive [at 12.7 µM]
O=c1[nH][nH]c(-c2ccccc2O)c1C(C[N+](=O)[O-])c1ccc(Br)cc1 (stereo not given),inactive,inactive,inactive,inactive,–,–,–
COc1ccc(OC)c(NC(=O)C2(C)CCN2CCc2ccccc2)c1 (stereo not given),inactive,inactive,42.6 µM (active),inactive,–,–,–
CC(CNC(=O)c1sc2ncccc2c1-n1cccc1)c1ccccc1 (stereo not given),inactive,inactive,inactive,inactive,–,–,–
Cc1cccc(C)c1NC(=O)Cn1c(=O)n(Cc2ccc(C(=O)NCc3ccco3)cc2)c(=O)c2sccc21,inactive,inactive,inactive,inactive,–,–,–
COc1ccc(NC(=S)N(CCCN2CCOCC2)C(C)c2cc3cccc(OC)c3o2)cc1 (stereo not given),inactive,inactive,inactive,inactive,–,–,–
O=C1Cc2ccccc2C(=O)N1CCc1ccccc1,inactive,inactive,inactive,inactive,–,–,–
Nc1c2c(=O)[nH]c(O)cc2nn1-c1ccccc1,inactive,inactive,inactive,inactive,–,–,–
COC(=O)c1ccc2c(=O)n(CCCCCC(=O)N3CCN(c4cc(C)ccc4C)CC3)c(=O)[nH]c2c1,inactive,inactive,inactive,–,–,–,–
COC(=O)c1c(NC(=O)COC(=O)c2ccc(NC(=O)CC#N)cc2)sc2c1CCCCC2,inactive,inactive,inactive,–,–,–,–
COC(=O)[C@H](Cc1ccccc1)NC(=O)c1ccc2ccccc2n1,inactive,–,inactive,–,"3.75% [at 17.1 µM, percent relative to cAMP agonist control]",–,–
CCc1cc(-c2n[nH]c(C)c2-c2ccccc2Cl)c(O)cc1OC,inactive,inactive,inactive,–,–,–,–
Oc1ccc(NCc2cccc(OCc3ccccc3)c2)cc1,inactive,inactive,inactive,inactive,–,–,–
CCc1nc2c(OCCC3CCCCC3)cccn2c1N(C)C(=O)c1ccc(C)cc1,inactive,inactive,inactive,inactive,–,–,–
Cc1cccc(NC(=O)CN2C(=O)S/C(=C\c3cccn3-c3cccc(C(=O)O)c3)C2=O)c1,inactive,inactive,inactive,inactive,–,–,–
O=C(/C=C/c1ccccc1Cl)c1ccc(O)cc1,inactive,–,inactive,–,"13.2% [at 17.1 µM, percent relative to cAMP agonist control]",8.95% [at 30.8 µM],–
C=CCN1C(=O)[C@@H]2Cc3c([nH]c4ccccc34)C(c3ccc(O)cc3)N2C1=S (stereo not given in full),inactive,inactive,inactive,inactive,–,–,–
O=C(NC1(O)C(=O)c2ccccc2C1=O)c1ccc(C(F)(F)F)cc1,inactive,inactive,inactive,inactive,–,–,–

SMILES,Potency [1],Potency [2],Potency [3],Potency [4],activation [2],"activity change, negative = inhibition [4]",outcome [3]
NC(=O)c1c(NC(=O)CN2CCN(S(=O)(=O)c3ccccc3)CC2)sc2c1CCC2,inactive,inactive,inactive,inactive,–,–,–
Cc1cc(SCC(=O)c2ccc(O)c(O)c2)n2nc(C)c(-c3ccccc3)c2n1,inactive,inactive,inactive,inactive,–,–,–
Cc1cc(/C=C2\C(=N)N3N=C(c4ccco4)SC3=NC2=O)c(C)n1Cc1ccccc1,inactive,inactive,inactive,inactive,–,–,–
O=C(OCC1OC(n2ncc(=O)[nH]c2=O)C(OC(=O)c2ccccc2)C1OC(=O)c1ccccc1)c1ccccc1 (stereo not given),inactive,–,inactive,–,"0.888% [at 17.1 µM, percent relative to cAMP agonist control]",-8.49% [at 30.8 µM],–
O=C1/C(=C/c2cccs2)COc2ccccc21,inactive,–,inactive,–,"1.85% [at 17.1 µM, percent relative to cAMP agonist control]",-3.32% [at 30.8 µM],–
Clc1ccc(-c2nnc(-c3ccco3)nc2N2CCCCC2)cc1,inactive,–,inactive,–,"3.88% [at 17.1 µM, percent relative to cAMP agonist control]",13.5% [at 30.8 µM],–
O=C(CSc1nc2ccc(Cl)cc2[nH]1)N1CCN(C(=O)c2ccco2)CC1,inactive,inactive,inactive,inactive,–,–,–
COCOCCn1cc(CN2CCS(=O)(=O)N(Cc3ccc(-c4ccccc4)cc3)C(CC(C)C)C2=O)nn1 (stereo not given),inactive,–,3.01 µM (active),–,"4.12% [at 17.1 µM, percent relative to cAMP agonist control]",-6.67% [at 30.8 µM],–
CCOC(=O)C1CCN(c2c(C(=O)c3ccc(C)cc3)cnc3ccc(F)cc23)CC1,inactive,inactive,inactive,inactive,–,–,–
O=C(Nc1cccc(Cl)c1)Nc1ccccc1NS(=O)(=O)c1cccs1,inactive,–,inactive,–,"0% [at 17.1 µM, percent relative to cAMP agonist control]",-19.4% [at 30.8 µM],–
Cc1ccc(N(Cc2cccs2)C(=O)c2ccco2)cc1,inactive,inactive,inactive,inactive,–,–,–
CCOC(=O)c1ccc2c(c1)C1C=CCC1C(C(=O)OCC)N2 (stereo not given),inactive,–,inactive,–,"4.17% [at 17.1 µM, percent relative to cAMP agonist control]",-1.12% [at 30.8 µM],–
CCc1ccc(/C=C2\SC(=S)N(CCCC(=O)Nc3ccccc3C(=O)O)C2=O)cc1,inactive,–,inactive,–,"7.93% [at 17.1 µM, percent relative to cAMP agonist control]",0.611% [at 30.8 µM],–
CCCc1ccc2oc(C(=O)NCCc3nc(C(=O)OCC)cs3)c(C)c2c1,inactive,–,inactive,–,"-3.74% [at 17.1 µM, percent relative to cAMP agonist control]",-14.7% [at 30.8 µM],–
COC(=O)CC1(C(=O)OC)Oc2ccc(Br)cc2C(=O)N1c1cccc(Cl)c1Cl (stereo not given),inactive,inactive,1.69 µM (active),inactive,–,–,–
O=C(CSc1ccc2ccccc2c1)Nc1ccc(S(=O)(=O)Nc2nccs2)cc1,inactive,–,inactive,–,"0.22% [at 17.1 µM, percent relative to cAMP agonist control]",-0.461% [at 30.8 µM],–
Cc1ccc(SC/C(O)=C(\C#N)c2nc3ccccc3s2)cc1,inactive,inactive,inactive,inactive,–,–,–
COc1ccc(OC)c(-n2c(SC)nnc2-c2c[nH]c3ccccc23)c1,inactive,inactive,inactive,inactive,–,–,–
COc1ccc(OC)c(Nc2cc3ccccc3c(=O)[nH]2)c1,inactive,inactive,inactive,inactive,–,–,–
CCC1=NN2C(=N)/C(=C/c3ccc(OS(=O)(=O)c4ccccc4)cc3)C(=O)N=C2S1,inactive,inactive,inactive,inactive,–,–,–
O=C1C(=O)c2cccnc2-c2ncccc21,inactive,inactive,inactive,inactive,–,–,–
O=C1N(Cc2ccccc2)c2ccccc2C1(O)c1c[nH]c2ccccc12 (stereo not given),inactive,inactive,inactive,inactive,–,–,–
Cc1ccc(C(=O)c2cn(Cc3cccc(F)c3)c3nc(C)ccc3c2=O)cc1,inactive,inactive,inactive,inactive,–,–,–
CC(C)Oc1cccc(C(=O)Nc2ccc3oc(-c4cccc(Cl)c4)nc3c2)c1,inactive,inactive,inactive,inactive,–,–,–
